Consider 40 compounds from PubChem BioAssay (EPA / NIEHS).

The source made the active and inactive calls. How the source made its calls: active means hit-call score of the fitted dose curve at least 0.9, where 1 is the maximum; inactive means score below 0.9.

Read-out in the assay: X-box binding protein 1 (XBP1), XBP1 (gene 7494)
Briefly: LTEA_HepaRG_XBP1: Life Technologies and Expression Analysis (LTEA) Assay for X-box binding protein 1 (XBP1) using HepaRG (AID 2283540). Particulars: mRNA level, 48 h; actives raise or lower the signal. The protocol:
LTEA_HepaRG is a cell based, multiplexed-readout assay that uses HepaRG, a human liver cell line, with measurements taken at 48 hours after chemical dosing on a 96-well plate.LTEA_HepaRG_XBP1 is one of 102 assay component(s) measured in the LTEA HepaRG cell culture assay. It is a marker of Diseases associated with XBP1 including Major Affective Disorder 7 and Bipolar Disorder.Data from the assay component LTEA_HepaRG_XBP1 was analyzed into 1 endpoint. This assay endpoint, LTEA_HepaRG_XBP1, was analyzed with bidirectional fitting relative to DMSO as the negative control and baseline of activity. Using a type of inducible reporter, measures of mRNA induction for gain or loss-of-signal activity can be used to understand regulation of transcription factor activity. To generalize the intended target to other relatable targets, this assay endpoint is annotated to the dna binding intended target family, where the subfamily is basic leucine zipper.
A total of 1060 chemcials from the ToxCast library were tested in eight-point concentration-response experiments. Cell culture and cytotoxicity assays were conducted at Thermo Fisher Scientific's Custom Services facility (Madison, WI). A single lot of human HepaRG cells (Thermo Fisher Scientific, Frederick, MD) was used for the cell culture experiments. 96-well format collagen type I coated plates of human HepaRG cells were prepared using established methods. Briefly, cryopreserved HepaRG cells were thawed, plated at a density of approximately 100,000 cells/well in HepaRG Thaw, Plate, and General Purpose media (HPRG770, Thermo Fisher Scientific), and incubated for 48 hours. 0.5% DMSO was selected as vehicle control to balance the requisite need of DMSO in HepaRG cultures to maintain differentiation (for example, baseline metabolism, proportions of hepatocytes vs. cholangiocytes), while enabling further hepatic receptor pathway activation (for example, PXR and CAR) in response to chemical exposure. 48 hours after plating, the culture medium was replaced with HepaRG Serum-Free Incudtion Media. Cells were exposed to each test chemical in duplicate and maintained in CO2 incubators for another 48 hours. Chemical plates were thawed to room temperature and 200x concentrations of treatment groups were prepared. 8-point conentration-reponse curves were made with the highest exposure at 100 uM, followed by half-log dilutions, all in 0.5% DMSO. Each test plate contained variouse controls, induction positive controls (1mM phenobarbital), cytotoxicity positive controls ([…] aflatoxin B1), vehicle controls (0.5% DMSO), and total lysis controls (0.5% DMSO). Cell morphology images were taken using an Essen IncuCyte FLR automated microscope, with six 96-well plates imaged in about 24 minutes. Images were captured and exported and JPEG files. Spent culture media was transfered to black-well plates for the LDH assay, and remaining media was sorted at -80 C for later use. Cells were treated with RLT buffer and frozen until shipped for gene expression analysis. Total RNA was isolated from the cell suspension in 75 uL of Buffer RLT (Qiagen, Germantown, MD 20874) by Quintiles/Expression Analysis (Durham, NC) using a custom isolation procedure. Total RNA from each plate well was transferred to a preamplification plate. Fluidigm's 96.96 Dynamic ArrayTM (Fluidigm, Amsterdam, the Netherlands) technology was used for gene expression analyses by quantitative reverse transcription polymerase chain reaction (qRT-PCR, performed by Quintiles/Expression Analysis, Durham, NC)89. Standard TaqManTM Assays (Applied Biosystems/ThermoFisher Scientific, Foster City, CA) were used to assess the expression of 93 genes selected based on their selectivity and sensitivity to important hepatic receptors known to be modulated by environmental chemicals; importance in human hepatocyte functionality; and hepatotoxicity. […]
With `CC(C)C(=O)OCC(C)(C)C(OC(=O)C(C)C)C(C)C` (stereo not given), the compound was classed as inactive.

Turning to `CCOP(=S)(OCC)SCSC(C)(C)C`, the compound was classed as inactive.

On to `CO/C=C(/C(=O)OC)c1ccccc1COc1cccc(C(F)(F)F)n1`, for which the compound was classed as inactive.

For the compound `Clc1ccc(C(Cl)(Cl)Cl)cc1`, the compound was called inactive.

As to `ClC1=C(Cl)[C@]2(Cl)[C@@H]3[C@@H]4C[C@@H]([C@H]5O[C@@H]45)[C@@H]3[C@@]1(Cl)C2(Cl)Cl`, the half-maximal activity concentration (AC50) is 0.0249 µM (active).

As for `O=C(NC(=O)c1cc(F)c(F)cc1Cl)Nc1cc(F)ccc1N1CCC(C(=O)O)CC1`, the compound was called inactive.

For the compound `Cc1cc2c3c(c1)C(c1ccccc1)=N[C@@H](NC(=O)c1ccncc1)C(=O)N3CC2`, the call was inactive.

As to `O=C(NC(=O)c1c(F)cccc1F)Nc1cc(Cl)c(OC(F)(F)C(F)F)c(Cl)c1`, the outcome was inactive.

In the case of `CC#Cc1cc(C)nc(Nc2ccccc2)n1`, the result was inactive.

As to `CCCCCCCCCc1ccc(O)cc1`, the compound was classed as inactive.

Turning to `C=CC(N)=O`, the compound was classed as inactive.

As for `CC(c1ccc(O)cc1)(c1ccc(O)cc1)c1ccc(O)cc1`, the call was inactive.

Take `CCNc1nc(NC(C)C)nc(SC)n1`: the outcome was inactive.

With `CCC(=O)O[C@H]1CC[C@H]2[C@@H]3CCC4=CC(=O)CC[C@]4(C)[C@H]3CC[C@]12C`, the result was inactive.

Turning to `Clc1ccc(C(c2ccccc2Cl)C(Cl)(Cl)Cl)cc1` (stereo not given), the result was inactive.

For the compound `O=S(=O)(O)C(F)(F)C(F)(F)C(F)(F)C(F)(F)F`, the compound was called inactive.

Take `NS(=O)(=O)C(F)(F)C(F)(F)C(F)(F)C(F)(F)C(F)(F)C(F)(F)C(F)(F)C(F)(F)F`: the AC50 is 3.63 µM (active).

For `CCC(C)(c1ccc(O)cc1)c1ccc(O)cc1`, the result was inactive.

`O=S(=O)(O)C(F)(F)C(F)(F)C(F)(F)C(F)(F)C(F)(F)C(F)(F)F`: the result was inactive.

For `c1cc2ccc3cccc4ccc(c1)c2c34`, the call was inactive.

Turning to `CN(C)c1nc(=O)n(C2CCCCC2)c(=O)n1C`, the compound was classed as inactive.

Consider `CC(C)(O)C(=O)Nc1ccc([N+](=O)[O-])c(C(F)(F)F)c1`, for which the AC50 is 0.0212 µM (active).

`CCC(C)c1cc([N+](=O)[O-])cc([N+](=O)[O-])c1O` (stereo not given): the compound was called inactive.

As for `C[C@]12CCC(=O)C=C1CC[C@@H]1[C@@H]2CC[C@@]2(C)[C@H]1CC[C@]2(C)O`, the outcome was inactive.

For the compound `Cc1ccccc1[N+](=O)[O-]`, the call was inactive.

For `N#Cc1ccc(N(CC(N)=O)CC(F)(F)F)cc1C(F)(F)F`, the compound was classed as inactive.

As to `COS(=O)(=O)OC`, the compound was classed as inactive.

As to `Cc1cc(-c2ccc(N)c(C)c2)ccc1N`, the call was inactive.

For the compound `O=C(O)C(F)(F)C(F)(F)C(F)(F)C(F)(F)C(F)(F)C(F)(F)C(F)(F)C(F)(F)C(F)(F)F`, the result was inactive.

With `CCOC(=O)C(O)(c1ccc(Cl)cc1)c1ccc(Cl)cc1`, the outcome was inactive.

As to `Oc1ccc(Cl)cc1Cl`, the outcome was inactive.

With `O=NN(c1ccccc1)c1ccccc1`, the compound was classed as inactive.

Turning to `c1ccc(-c2ccccc2)cc1`, the result was inactive.

Consider `CCCCCCCCCC[N+](C)(C)CCCCCCCCCC`, for which the compound was classed as inactive.

For `CCCCCCOC(=O)c1ccccc1C(=O)OCCCCCC`, the compound was called inactive.

`C[C@]12CCC(=O)C=C1CC[C@@H]1[C@@H]2CC[C@]2(C)C(=O)CC[C@@H]12`: the result was inactive.

In the case of `O=C(O)C(F)(F)C(F)(F)C(F)(F)C(F)(F)C(F)(F)C(F)(F)C(F)(F)C(F)(F)F`, the compound was called inactive.

Consider `Cc1ccccc1CO[C@@H]1C[C@@]2(C(C)C)CC[C@]1(C)O2`, for which the outcome was inactive.

In the case of `CCCN(CCC)N=O`, the compound was called inactive.

Take `Oc1ccc(C(c2ccc(O)cc2)(C(F)(F)F)C(F)(F)F)cc1`: the half-maximal activity concentration (AC50) is 77.7 µM (active).
